# From publication PMC5540273 (PLoS ONE, 2017)
# What was measured:
# Details in all cases: concentration: 1 μM, replicates: in singlicate; n = 1
# [1] = system: DYRK1B
# [2] = system: DYRK2
# [3] = system: EGFR
# [4] = system: EIF2AK1
# [5] = system: EPHA1
# [6] = system: EPHA2
# [7] = system: EPHA3
# [8] = system: EPHA4
# [9] = system: EPHA5
# [10] = system: EPHA6
# [11] = system: EPHA7
# [12] = system: EPHA8
# [13] = system: EPHB1
# [14] = system: EPHB2
# [15] = system: EPHB3
# [16] = system: EPHB4
# [17] = system: EPHB6
# [18] = system: ERBB2
# [19] = system: ERBB3
# [20] = system: ERBB4
# 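Also: KINOMEscan kinase panel screen.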
Structure (SMILES),%Inh [1],%Inh [2],%Inh [3],%Inh [4],%Inh [5],%Inh [6],%Inh [7],%Inh [8],%Inh [9],%Inh [10],%Inh [11],%Inh [12],%Inh [13],%Inh [14],%Inh [15],%Inh [16],%Inh [17],%Inh [18],%Inh [19],%Inh [20]
O=C(Nc1n[nH]c2cc(-c3cccs3)ccc12)C1CC1 [SB-731284],0%,34%,4%,7%,0%,0%,13%,0%,0%,0%,0%,0%,0%,0%,0%,0%,55%,12%,0%,0%
COC(=O)Nc1nc2ccc(Oc3ccc(NC(=O)Nc4cc(C(F)(F)F)ccc4F)cc3)cc2[nH]1.Cl [GW654607],42%,13%,29%,26%,90.9%,98%,39%,96.8%,66%,97.7%,89%,99.6%,81%,80%,40%,58%,92.4%,6%,0%,6%
Cl.N#CCc1ccc(Nc2nccc(Nc3ccc(Oc4ccccc4)cc3)n2)cc1 [GW639905],0%,8%,33%,5%,1%,9%,0%,0%,0%,0%,0%,0%,0%,6%,0%,0%,46%,23%,96.3%,53%
CC(C)NCC(Cc1ccccc1)NC(=O)c1cc(Br)c(-c2ccnc3[nH]ccc23)s1.Cl.Cl (centres unmarked) [GSK1383281],29%,33%,26%,0%,6%,0%,8%,0%,0%,0%,0%,0%,16%,0%,2%,2%,6%,16%,0%,10%
CN(C)CCOc1ccc(-c2cc(-c3ccc(Cl)c(O)c3)c(-c3ccncc3)[nH]2)cc1.Cl.Cl [SB-684387],30%,18%,38%,31%,51%,16%,19%,10%,0%,32%,2%,4%,10%,15%,15%,23%,34%,32%,23%,32%
COc1ccc(NC(=O)c2ccoc2)cc1-c1ccc(C(=O)NCC2CC2)cc1 [GW810437],8%,21%,0%,0%,0%,0%,15%,0%,0%,0%,0%,1%,4%,0%,0%,0%,24%,15%,12%,7%
CS(=O)(=O)c1cccc(CNc2nc(Nc3ccc4c(c3)CCC(=O)N4)ncc2C(F)(F)F)c1,61%,0%,0%,0%,1%,0%,0%,0%,0%,0%,0%,0%,0%,0%,0%,0%,21%,45%,0%,3%
COc1cc(Nc2nccc(N3CCC(NS(=O)(=O)c4ccc(NC(C)=O)cc4)CC3)n2)cc(OC)c1OC [GSK1379825],8%,10%,11%,7%,54%,46%,0%,28%,0%,37%,0%,11%,6%,30%,55%,38%,96.8%,18%,38%,20%
CCNC(=O)/C=C/c1n[nH]c2cc(Sc3ccccc3C(=O)NC)ccc12,0%,7%,23%,29%,9%,7%,0%,5%,42%,16%,0%,0%,0%,1%,10%,14%,20%,16%,3%,1%
O=C(O)C(F)(F)F.O=c1[nH]ccc2nc(N[C@@H]3CCNC3)nc(Nc3cc(Cl)cc(Cl)c3)c12 [GSK2188764],21%,36%,25%,18%,6%,0%,72%,0%,0%,0%,1%,5%,28%,1%,4%,6%,17%,4%,0%,0%
Cc1ccc(Nc2ccnc(Nc3ccc(C)c(F)c3)n2)cc1O.Cl [GW582868],0%,0%,38%,3%,48%,19%,0%,2%,0%,6%,0%,26%,1%,0%,0%,8%,0%,19%,13%,9%
Nc1ncc(-c2ccc3nccc(-c4ccncc4)c3c2)cc1S(=O)(=O)N1CCCCC1 [GSK1693850],2%,22%,1%,0%,0%,21%,22%,3%,0%,0%,3%,8%,0%,15%,0%,8%,43%,31%,0%,20%
COC(=O)Nc1nc2cc(Oc3ccc(NC(=O)Nc4cccc(SC)c4)cc3)ccc2[nH]1.Cl [GW697999],0%,7%,29%,0%,59%,88%,15%,64%,26%,92.6%,54%,96.8%,61%,70%,19%,70%,80%,32%,14%,35%
Cc1nn2c(=O)cc(N3CCO[C@H](C)C3)nc2n1Cc1cccc(Cl)c1Cl [GSK2373693],11%,12%,28%,1%,1%,21%,0%,0%,0%,0%,0%,2%,3%,66%,0%,5%,3%,0%,0%,0%
Cc1cc(-c2c(-c3ccc(F)cc3)ncn2CCCN2CCOCC2)nc(N)n1 [SB-222517],20%,34%,0%,0%,0%,0%,0%,20%,9%,30%,0%,0%,0%,12%,29%,10%,0%,0%,0%,0%
Cc1ccc(C)c(NC(=O)Nc2ccc(C)c(-c3ccc(C(=O)Nc4ccncc4)cc3)c2)c1 [GSK1398473],25%,10%,35%,0%,0%,19%,0%,29%,15%,16%,3%,46%,23%,32%,12%,14%,0%,0%,0%,44%
COc1ccc(C2=C(Nc3cccc(O)c3)C(=O)NC2=O)cc1 [SB-390766],100%,30%,32%,5%,11%,0%,0%,0%,0%,0%,4%,11%,9%,87%,5%,0%,10%,11%,0%,12%

Structure (SMILES),%Inh [1],%Inh [2],%Inh [3],%Inh [4],%Inh [5],%Inh [6],%Inh [7],%Inh [8],%Inh [9],%Inh [10],%Inh [11],%Inh [12],%Inh [13],%Inh [14],%Inh [15],%Inh [16],%Inh [17],%Inh [18],%Inh [19],%Inh [20]
CN(c1ccc2c(c1)nc(NCc1ccccc1)n2C)c1ccnc(Nc2ccc(CS(C)(=O)=O)cc2)n1.Cl [GW811603],0%,0%,0%,0%,0%,13%,27%,0%,10%,0%,20%,47%,0%,0%,0%,2%,87%,35%,28%,17%
COc1cccc(NC(=O)NCCNc2ccnc(Nc3ccc(F)cc3)n2)c1 [GSK1379879],25%,0%,43%,0%,52%,27%,0%,0%,0%,0%,0%,2%,5%,0%,8%,19%,14%,39%,24%,20%
CC(C)c1nc(-c2ccc(F)c(NS(=O)(=O)c3c(F)cccc3F)c2)c(-c2ccnc(Nc3ccc(N4CCOCC4)nc3)n2)s1 [GSK1804250],0%,2%,82%,67%,96.2%,17%,31%,30%,1%,50%,12%,70%,21%,0%,24%,12%,97.3%,95.8%,98.8%,78%
Nc1cccc(-c2ccc3c(N)n[nH]c3c2)c1 [GSK2193613],0%,74%,0%,0%,9%,5%,15%,0%,0%,3%,9%,29%,9%,0%,13%,14%,14%,0%,0%,0%
CCOc1nccc(-c2c(-c3ccc(F)cc3)ncn2C2CCNCC2)n1 [SB-249175],50%,6%,9%,45%,10%,0%,13%,4%,0%,7%,0%,0%,0%,11%,0%,0%,14%,5%,36%,30%
O=C1NC(=O)C(c2ccccc2Cl)=C1Nc1cccc(Cl)c1 [SB-342409],0%,23%,0%,27%,8%,7%,0%,25%,0%,17%,15%,19%,8%,12%,13%,15%,0%,0%,0%,9%
CC(=O)Nc1cn2nc(Oc3cccc(NC(=O)c4cccc(C(F)(F)F)c4)c3)ccc2n1,0%,0%,58%,0%,75%,99.2%,65%,96%,96.2%,94.3%,7%,99.5%,95.1%,98.6%,5%,90.9%,98.1%,6%,41%,4%
Fc1cc(Cl)ccc1Nc1ccnc2cc(-c3ccc(CN4CCSCC4)o3)ccc12 [GW560106],0%,13%,71%,0%,91.1%,31%,19%,10%,0%,52%,0%,72%,43%,19%,0%,50%,91.2%,44%,77%,39%
Cc1cccc(Nc2nc(N[C@H]3CCCC[C@H]3N)ncc2C(N)=O)c1.Cl [GSK986310],37%,24%,38%,22%,26%,11%,58%,6%,2%,6%,21%,9%,32%,25%,15%,4%,17%,20%,0%,21%
Cc1ccc(NC(=O)c2ccnc(N3CCCCC3)c2)cc1-c1ccc(C(=O)NCC2CC2)cc1 [GW775610],29%,2%,26%,0%,0%,5%,6%,0%,31%,0%,0%,0%,0%,0%,0%,0%,5%,21%,0%,19%
Nc1ncc(-c2cn[nH]c2)c2scc(-c3ccc4c(c3)CCN4C(=O)Cc3ccccc3)c12 [GSK2593067],0%,7%,25%,48%,26%,0%,0%,0%,0%,12%,0%,14%,5%,0%,0%,0%,97.6%,0%,0%,0%
CN(c1ccc(F)c(NC(=O)c2cccc(OC(C)(C)C#N)c2Cl)c1)c1ccc2nc(NC(=O)C3CC3)sc2n1,46%,0%,64%,7%,58%,67%,31%,20%,0%,27%,0%,41%,10%,2%,0%,14%,88%,66%,9%,67%
Cc1ccccc1CC(=O)N1CCc2cc(-c3cn(C)c4ncnc(N)c34)ccc21 [GSK2603346],4%,4%,22%,90.1%,13%,5%,0%,0%,0%,10%,0%,5%,8%,0%,0%,0%,53%,8%,0%,32%
CN(C)CCNS(=O)(=O)c1ccc(-c2ccnc3[nH]ccc23)cc1 [GSK977620],47%,64%,37%,0%,24%,14%,0%,0%,0%,0%,7%,3%,16%,0%,0%,0%,0%,0%,0%,30%
CSc1ccc(NC2=C(c3ccc(Cl)cc3)C(=O)NC2=O)cc1 [SB-317658],17%,22%,6%,0%,32%,0%,0%,28%,31%,26%,0%,5%,0%,6%,21%,11%,0%,0%,0%,0%
O=C(Nc1n[nH]c2nc(-c3ccccc3O)ccc12)C1CC1 [SB-711880],56%,14%,27%,0%,0%,4%,30%,0%,5%,0%,58%,37%,0%,0%,0%,0%,53%,0%,0%,0%
NCCC(NC(=O)c1cc(Br)c(-c2ccnc3[nH]ccc23)s1)c1ccccc1.O=C(O)C(F)(F)F.O=C(O)C(F)(F)F (centres unmarked) [GSK1307810],70%,57%,19%,0%,10%,1%,35%,0%,0%,0%,3%,11%,4%,0%,0%,0%,27%,39%,19%,21%
